B1: unnamed (peptide)
chain: QPPLPSSAPPIPTSH
B2: unnamed (peptide)
chain: PPIPIVPSSPAPPLP
B3: unnamed (peptide)
chain: PIVPSSPAPPLPLSG

These binders were tested against AgAbp1 (assay: SPOT peptide array binding signal intensity (averaged, normalized) (arbitrary units (background-subtracted, floor 0; scale differs between SH3 domains)); higher = stronger binding of the SH3 domain to the peptide).
In short: (§1)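 The binding signal is the normalized, background-subtracted spot intensity averaged over replicates; its arbitrary units differ between domains. It was obtained by incubating 10 μg/ml GST-fused SH3 domains from four yeast species overnight at 4°C in TBS-based blocking buffer on cellulose membranes with synthetic 15-mer peptides, cysteines replaced by serines, then detecting with anti-GST antibody, HRP anti-mouse secondary and luminol.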

Binder | SPOT peptide array binding signal intensity
B1 | ≤ 0
B2 | ≤ 0
B3 | ≤ 0

The binders below were run against AgBbc1 in the same assay as above.
In short: as §1

Binder | SPOT peptide array binding signal intensity
B1 | ≤ 0
B2 | ≤ 0
B3 | ≤ 0

The binders below were run against AgBem1-D1 in the same assay as above.
In short: as §1

Binder | SPOT peptide array binding signal intensity
B1 | ≤ 0
B2 | ≤ 0
B3 | ≤ 0

The binders below were run against AgBzz1-D1 in the same assay as above.
In short: as §1

Binder | SPOT peptide array binding signal intensity
B1 | 35
B2 | 28
B3 | ≤ 0

The binders below were run against AgBzz1-D2 in the same assay as above.
In short: as §1

Binder | SPOT peptide array binding signal intensity
B1 | ≤ 0
B2 | ≤ 0
B3 | ≤ 0

What follows are binders tested against AgCyk3 in the same assay as above.
In short: as §1

Binder | SPOT peptide array binding signal intensity
B1 | ≤ 0
B2 | ≤ 0
B3 | ≤ 0

These binders were tested against AgFus1 in the same assay as above.
In short: as §1

Binder | SPOT peptide array binding signal intensity
B1 | ≤ 0
B2 | ≤ 0
B3 | ≤ 0

Each binder was assayed against AgHof1 in the same assay as above.
In short: as §1

Binder | SPOT peptide array binding signal intensity
B1 | ≤ 0
B2 | ≤ 0
B3 | ≤ 0

What follows are binders tested against AgHse1 in the same assay as above.
In short: as §1

Binder | SPOT peptide array binding signal intensity
B1 | ≤ 0
B2 | ≤ 0
B3 | 13.5

The binders below were run against AgLsb1 in the same assay as above.
In short: as §1

Binder | SPOT peptide array binding signal intensity
B1 | ≤ 0
B2 | ≤ 0
B3 | ≤ 0

The binders below were run against AgLsb4 in the same assay as above.
In short: as §1

Binder | SPOT peptide array binding signal intensity
B1 | ≤ 0
B2 | ≤ 0
B3 | ≤ 0

These binders were tested against AgMyo5 in the same assay as above.
In short: as §1

Binder | SPOT peptide array binding signal intensity
B1 | 1730
B2 | 2150
B3 | 3230

These binders were tested against AgNbp2 in the same assay as above.
In short: as §1

Binder | SPOT peptide array binding signal intensity
B1 | ≤ 0
B2 | ≤ 0
B3 | ≤ 0

The binders below were run against AgRvs167 in the same assay as above.
In short: as §1

Binder | SPOT peptide array binding signal intensity
B1 | ≤ 0
B2 | ≤ 0
B3 | ≤ 0

The binders below were run against AgSho1 in the same assay as above.
In short: as §1

Binder | SPOT peptide array binding signal intensity
B1 | ≤ 0
B2 | ≤ 0
B3 | ≤ 0

What follows are binders tested against AgSla1-D1-D2 in the same assay as above.
In short: as §1

Binder | SPOT peptide array binding signal intensity
B1 | ≤ 0
B2 | ≤ 0
B3 | 7

These binders were tested against AgSla1-D3 in the same assay as above.
In short: as §1

Binder | SPOT peptide array binding signal intensity
B1 | ≤ 0
B2 | ≤ 0
B3 | ≤ 0

Each binder was assayed against CaAbp1-D1 in the same assay as above.
In short: as §1

Binder | SPOT peptide array binding signal intensity
B1 | ≤ 0
B2 | ≤ 0
B3 | ≤ 0

Each binder was assayed against CaAbp1-D2 in the same assay as above.
In short: as §1

Binder | SPOT peptide array binding signal intensity
B1 | ≤ 0
B2 | ≤ 0
B3 | ≤ 0

What follows are binders tested against CaBbc1 in the same assay as above.
In short: as §1

Binder | SPOT peptide array binding signal intensity
B1 | ≤ 0
B2 | 0.5
B3 | ≤ 0

These binders were tested against CaBem1-D1 in the same assay as above.
In short: as §1

Binder | SPOT peptide array binding signal intensity
B1 | 8.5
B2 | ≤ 0
B3 | ≤ 0

The binders below were run against CaBzz1-D1 in the same assay as above.
In short: as §1

Binder | SPOT peptide array binding signal intensity
B1 | ≤ 0
B2 | ≤ 0
B3 | 19

Each binder was assayed against CaBzz1-D2 in the same assay as above.
In short: as §1

Binder | SPOT peptide array binding signal intensity
B1 | 2.5
B2 | ≤ 0
B3 | 11.2

These binders were tested against CaCyk3 in the same assay as above.
In short: as §1

Binder | SPOT peptide array binding signal intensity
B1 | ≤ 0
B2 | ≤ 0
B3 | ≤ 0

These binders were tested against CaFus1 in the same assay as above.
In short: as §1

Binder | SPOT peptide array binding signal intensity
B1 | ≤ 0
B2 | ≤ 0
B3 | 14.5

Each binder was assayed against CaHof1 in the same assay as above.
In short: as §1

Binder | SPOT peptide array binding signal intensity
B1 | ≤ 0
B2 | ≤ 0
B3 | ≤ 0

What follows are binders tested against CaHse1 in the same assay as above.
In short: as §1

Binder | SPOT peptide array binding signal intensity
B1 | ≤ 0
B2 | ≤ 0
B3 | ≤ 0

The binders below were run against CaLsb1 in the same assay as above.
In short: as §1

Binder | SPOT peptide array binding signal intensity
B1 | ≤ 0
B2 | ≤ 0
B3 | ≤ 0

Each binder was assayed against CaLsb4 in the same assay as above.
In short: as §1

Binder | SPOT peptide array binding signal intensity
B1 | ≤ 0
B2 | ≤ 0
B3 | ≤ 0

Each binder was assayed against CaMyo5 in the same assay as above.
In short: as §1

Binder | SPOT peptide array binding signal intensity
B1 | 510
B2 | 833
B3 | 611

These binders were tested against CaNbp2 in the same assay as above.
In short: as §1

Binder | SPOT peptide array binding signal intensity
B1 | ≤ 0
B2 | 47.5
B3 | 4.5

These binders were tested against CaRvs167 in the same assay as above.
In short: as §1

Binder | SPOT peptide array binding signal intensity
B1 | ≤ 0
B2 | ≤ 0
B3 | ≤ 0

These binders were tested against CaRvs167-3 in the same assay as above.
In short: as §1

Binder | SPOT peptide array binding signal intensity
B1 | 0.5
B2 | ≤ 0
B3 | 1

These binders were tested against CaSho1 in the same assay as above.
In short: as §1

Binder | SPOT peptide array binding signal intensity
B1 | ≤ 0
B2 | ≤ 0
B3 | ≤ 0

The binders below were run against CaSla1-D1-D2 in the same assay as above.
In short: as §1

Binder | SPOT peptide array binding signal intensity
B1 | ≤ 0
B2 | ≤ 0
B3 | 0.5

Each binder was assayed against CaSla1-D3 in the same assay as above.
In short: as §1

Binder | SPOT peptide array binding signal intensity
B1 | ≤ 0
B2 | ≤ 0
B3 | ≤ 0

These binders were tested against ScAbp1 in the same assay as above.
In short: as §1

Binder | SPOT peptide array binding signal intensity
B1 | ≤ 0
B2 | ≤ 0
B3 | ≤ 0

The binders below were run against ScBbc1 in the same assay as above.
In short: as §1

Binder | SPOT peptide array binding signal intensity
B1 | ≤ 0
B2 | ≤ 0
B3 | ≤ 0

Each binder was assayed against ScBem1-D1 in the same assay as above.
In short: as §1

Binder | SPOT peptide array binding signal intensity
B1 | ≤ 0
B2 | ≤ 0
B3 | ≤ 0

Each binder was assayed against ScBzz1-D1 in the same assay as above.
In short: as §1

Binder | SPOT peptide array binding signal intensity
B1 | ≤ 0
B2 | ≤ 0
B3 | 7.5

Each binder was assayed against ScBzz1-D2 in the same assay as above.
In short: as §1

Binder | SPOT peptide array binding signal intensity
B1 | ≤ 0
B2 | ≤ 0
B3 | 1.5

These binders were tested against ScCyk3 in the same assay as above.
In short: as §1

Binder | SPOT peptide array binding signal intensity
B1 | ≤ 0
B2 | ≤ 0
B3 | ≤ 0

What follows are binders tested against ScFus1 in the same assay as above.
In short: as §1

Binder | SPOT peptide array binding signal intensity
B1 | ≤ 0
B2 | ≤ 0
B3 | ≤ 0

The binders below were run against ScHof1 in the same assay as above.
In short: as §1

Binder | SPOT peptide array binding signal intensity
B1 | ≤ 0
B2 | 1.5
B3 | ≤ 0

These binders were tested against ScHse1 in the same assay as above.
In short: as §1

Binder | SPOT peptide array binding signal intensity
B1 | ≤ 0
B2 | ≤ 0
B3 | ≤ 0

The binders below were run against ScLsb1 in the same assay as above.
In short: as §1

Binder | SPOT peptide array binding signal intensity
B1 | ≤ 0
B2 | ≤ 0
B3 | ≤ 0

The binders below were run against ScLsb2 in the same assay as above.
In short: as §1

Binder | SPOT peptide array binding signal intensity
B1 | ≤ 0
B2 | ≤ 0
B3 | ≤ 0

These binders were tested against ScLsb3 in the same assay as above.
In short: as §1

Binder | SPOT peptide array binding signal intensity
B1 | ≤ 0
B2 | ≤ 0
B3 | ≤ 0

What follows are binders tested against ScLsb4 in the same assay as above.
In short: as §1

Binder | SPOT peptide array binding signal intensity
B1 | ≤ 0
B2 | ≤ 0
B3 | ≤ 0

What follows are binders tested against ScMyo3 in the same assay as above.
In short: as §1

Binder | SPOT peptide array binding signal intensity
B1 | 2510
B2 | 2260
B3 | 2720

These binders were tested against ScMyo5 in the same assay as above.
In short: as §1

Binder | SPOT peptide array binding signal intensity
B1 | 1600
B2 | 1940
B3 | 3220

What follows are binders tested against ScNbp2 in the same assay as above.
In short: as §1

Binder | SPOT peptide array binding signal intensity
B1 | ≤ 0
B2 | ≤ 0
B3 | ≤ 0

These binders were tested against ScPex13 in the same assay as above.
In short: as §1

Binder | SPOT peptide array binding signal intensity
B1 | ≤ 0
B2 | ≤ 0
B3 | ≤ 0

What follows are binders tested against ScRvs167 in the same assay as above.
In short: as §1

Binder | SPOT peptide array binding signal intensity
B1 | ≤ 0
B2 | ≤ 0
B3 | ≤ 0

Each binder was assayed against ScSho1 in the same assay as above.
In short: as §1

Binder | SPOT peptide array binding signal intensity
B1 | ≤ 0
B2 | ≤ 0
B3 | ≤ 0

Each binder was assayed against ScSla1-D1-D2 in the same assay as above.
In short: as §1

Binder | SPOT peptide array binding signal intensity
B1 | ≤ 0
B2 | ≤ 0
B3 | 1

Each binder was assayed against ScSla1-D3 in the same assay as above.
In short: as §1

Binder | SPOT peptide array binding signal intensity
B1 | ≤ 0
B2 | 0.25
B3 | 7.5

Each binder was assayed against SpAbp1-D1 in the same assay as above.
In short: as §1

Binder | SPOT peptide array binding signal intensity
B1 | 2.5
B2 | ≤ 0
B3 | ≤ 0

What follows are binders tested against SpBbc1 in the same assay as above.
In short: as §1

Binder | SPOT peptide array binding signal intensity
B1 | 4.25
B2 | 3.5
B3 | 6

Each binder was assayed against SpBzz1-D1 in the same assay as above.
In short: as §1

Binder | SPOT peptide array binding signal intensity
B1 | ≤ 0
B2 | ≤ 0
B3 | 52.5

What follows are binders tested against SpBzz1-D2 in the same assay as above.
In short: as §1

Binder | SPOT peptide array binding signal intensity
B1 | ≤ 0
B3 | 1.5

The binders below were run against SpCyk3 in the same assay as above.
In short: as §1

Binder | SPOT peptide array binding signal intensity
B1 | ≤ 0
B3 | ≤ 0

The binders below were run against SpHof1 in the same assay as above.
In short: as §1

Binder | SPOT peptide array binding signal intensity
B1 | ≤ 0
B3 | ≤ 0

These binders were tested against SpHof1-2 in the same assay as above.
In short: as §1

Binder | SPOT peptide array binding signal intensity
B1 | ≤ 0
B3 | ≤ 0

Each binder was assayed against SpHof1-3 in the same assay as above.
In short: as §1

Binder | SPOT peptide array binding signal intensity
B1 | ≤ 0
B3 | ≤ 0

The binders below were run against SpHse1 in the same assay as above.
In short: as §1

Binder | SPOT peptide array binding signal intensity
B1 | 17.5
B3 | 7

These binders were tested against SpLsb1 in the same assay as above.
In short: as §1

Binder | SPOT peptide array binding signal intensity
B1 | ≤ 0
B3 | ≤ 0

What follows are binders tested against SpLsb4 in the same assay as above.
In short: as §1

Binder | SPOT peptide array binding signal intensity
B1 | ≤ 0
B3 | ≤ 0

What follows are binders tested against SpMyo1 in the same assay as above.
In short: as §1

Binder | SPOT peptide array binding signal intensity
B1 | 1080
B3 | 1220

Each binder was assayed against SpNbp2 in the same assay as above.
In short: as §1

Binder | SPOT peptide array binding signal intensity
B1 | ≤ 0
B3 | ≤ 0

These binders were tested against SpPex13 in the same assay as above.
In short: as §1

Binder | SPOT peptide array binding signal intensity
B1 | 1
B3 | 1

Each binder was assayed against SpRvs167 in the same assay as above.
In short: as §1

Binder | SPOT peptide array binding signal intensity
B1 | ≤ 0
B3 | 3.5

The binders below were run against SpSla1-D1-D2 in the same assay as above.
In short: as §1

Binder | SPOT peptide array binding signal intensity
B1 | ≤ 0
B3 | ≤ 0

What follows are binders tested against SpSla1-D3 in the same assay as above.
In short: as §1

Binder | SPOT peptide array binding signal intensity
B1 | 3.5
B3 | ≤ 0

Reference: the supplement of paper PMC4466140
